# Laboratory results reported in PMC11062922 (Nature Chemical Biology, 2023).
# Read-outs that look alike come from different tables or passages of the source.
# Legend:
# Set-up in all cases: species or system human, MV4-11 + K-562 + COLO205 + SK-N-BE2 + OVCAR-8
# VDAC3 = details: read-out: apparent Kd, n = 1
# PRKX;PRKY = details: read-out: apparent Kd, compound concentrations: 100 nM and 1000 nM (sheet 'Samples'), n = 1
# MELK = details: read-out: apparent Kd, n = 1
# ULK3 = details: read-out: apparent Kd, n = 1
# ICK = details: read-out: apparent Kd; compound concentrations: 100 nM and 1000 nM (sheet 'Samples'), CATDS: 0.109854156237019; n = 1
# CDK6 = details: read-out: apparent Kd; compound concentrations: 100 nM and 1000 nM (sheet 'Samples'), CATDS: 3.7997833467257401E-2; n = 1
# CSNK1G1 = details: read-out: apparent Kd, compound concentrations: 100 nM and 1000 nM (sheet 'Samples'), n = 1
# ILK = details: read-out: apparent Kd; compound concentrations: 100 nM and 1000 nM (sheet 'Samples'), CATDS: 4.6551408852927599E-2; n = 1
# STRADA = details: read-out: apparent Kd, compound concentrations: 100 nM and 1000 nM (sheet 'Samples'), n = 1
# ERN2 = details: read-out: apparent Kd, compound concentrations: 100 nM and 1000 nM (sheet 'Samples'), n = 1
# ATM = details: read-out: apparent Kd, compound concentrations: 100 nM and 1000 nM (sheet 'Samples'), n = 1
# FER = details: read-out: apparent Kd, n = 1
# GRK6 = details: read-out: apparent Kd, compound concentrations: 100 nM and 1000 nM (sheet 'Samples'), n = 1
# MYLK3 = details: read-out: apparent Kd, compound concentrations: 100 nM and 1000 nM (sheet 'Samples'), n = 1
# PAK4 = details: read-out: apparent Kd, n = 1
# RPS6KA6 = details: read-out: apparent Kd, n = 1
# ERN1 = details: read-out: apparent Kd, compound concentrations: 100 nM and 1000 nM (sheet 'Samples'), n = 1
# MAP4K1 = details: read-out: apparent Kd; compound concentrations: 100 nM and 1000 nM (sheet 'Samples'), CATDS: 1.9870950610889799E-2; n = 1
# CDC42 = details: read-out: apparent Kd; compound concentrations: 100 nM and 1000 nM (sheet 'Samples'), CATDS: 2.73171121323963E-2; n = 1
# MAP3K1 = details: read-out: apparent Kd; compound concentrations: 100 nM and 1000 nM (sheet 'Samples'), CATDS: 0.17625774536474501; n = 1
# [1] = compound concentrations:100 nM and 1000 nM (sheet 'Samples')
structure (smiles),measurement,setting,value
CS(=O)(=O)Cc1ccc(Nc2nccc(-c3c(-c4cccc(NC(=O)C5CCCCC5)c4)nn4ncccc34)n2)cc1 [GSK350559A],potency estimated from few doses,VDAC3; [1],2.03 µM
O=C1N=C(NCC(CO)c2ccccc2)S/C1=C\c1ccc2ncccc2c1 (stereo not drawn) [RO4582641-000],potency estimated from few doses,PRKX;PRKY; CATDS: 6.1310776599809498E-2,1.91 µM
CC(C)c1cc(-c2ccc3c(N)n[nH]c3c2)nc(N)n1 [GSK2250882A],potency estimated from few doses,MELK; [1],1.3 µM
Cc1cccc(-c2cc(-c3c[nH]nc3-c3ccccn3)ccn2)c1 [GW679395X],potency estimated from few doses,ULK3; [1],1.45 µM
Cn1cc(C2=C(c3cn(CCCO)c4ccccc34)C(=O)NC2=O)c2ccccc21 [RO0317377-000],potency estimated from few doses,ICK,1.46 µM
COc1ccc(Nc2nccc(N3CCC(NC(=O)Nc4ccc5c(c4)OCO5)C3)n2)cc1 (stereo not drawn) [GSK1379745A],potency estimated from few doses,CDK6,1.68 µM
same,potency estimated from few doses,CSNK1G1; CATDS: 3.8833809861808503E-2,1.6 µM
same,potency estimated from few doses,ILK,1.11 µM
same,potency estimated from few doses,STRADA; CATDS: 3.4015058114393301E-2,2.21 µM
O=C1N=C(NCCc2cccc(F)c2)S/C1=C\c1ccc2ncccc2c1 [RO4508344-000],potency estimated from few doses,ERN2; CATDS: 7.9069869208326996E-2,1.66 µM
O=C1N=C(NCc2cccs2)SC1Cc1ccc2ncccc2c1 (stereo not drawn) [RO4629078-000],potency estimated from few doses,ATM; CATDS: 2.5456508312119999E-2,0.123 µM
same,potency estimated from few doses,"FER; compound concentrations: 100 nM and 1000 nM (sheet 'Samples'), CATDS: 1.87753699623531E-2",0.195 µM
same,potency estimated from few doses,GRK6; CATDS: 8.7219841617169405E-3,0.974 µM
same,potency estimated from few doses,"MELK; compound concentrations: 100 nM and 1000 nM (sheet 'Samples'), CATDS: 7.0296492391178304E-3",2.19 µM
same,potency estimated from few doses,MYLK3; CATDS: 7.0392832090842503E-3,2.17 µM
same,potency estimated from few doses,"PAK4; compound concentrations: 100 nM and 1000 nM (sheet 'Samples'), CATDS: 1.27068399594295E-2",0.391 µM
same,potency estimated from few doses,PRKX;PRKY; CATDS: 7.8908157683285005E-3,1.35 µM
same,potency estimated from few doses,"RPS6KA6; compound concentrations: 100 nM and 1000 nM (sheet 'Samples'), CATDS: 1.4576364077707399E-2",0.301 µM
same,potency estimated from few doses,"ULK3; compound concentrations: 100 nM and 1000 nM (sheet 'Samples'), CATDS: 7.6579624487381603E-3",1.51 µM
CC(C)c1nc(-c2cccc(NS(=O)(=O)c3ccccc3)c2)c(-c2ccnc(Nc3ccc4c(c3)CN(C)CC4)n2)s1 [GSK1649598A],potency estimated from few doses,ERN1; CATDS: 1.5593168360276599E-2,0.758 µM
same,potency estimated from few doses,ERN2; CATDS: 3.39417380215319E-2,0.124 µM
same,potency estimated from few doses,MAP4K1,0.381 µM
Cc1cccc(Nc2nc(NCCN)ncc2C(N)=O)c1 [GSK1292139B],potency estimated from few doses,"PAK4; compound concentrations: 100 nM and 1000 nM (sheet 'Samples'), CATDS: 9.0340207585202004E-2",0.778 µM
Cl.Cl.Cl.c1ccc(Oc2ccc(Nc3ccnc4cc(-c5ccc(CN6CCNCC6)o5)ccc34)cc2)nc1.c1ccc(Oc2ccc(Nc3ccnc4cc(-c5ccc(CN6CCNCC6)o5)ccc34)cc2)nc1 [GW567142A],potency estimated from few doses,GRK6; CATDS: 1.87269868098595E-2,1.43 µM
same,potency estimated from few doses,MYLK3; CATDS: 1.6491067951183699E-2,2.32 µM
same,potency estimated from few doses,"VDAC3; compound concentrations: 100 nM and 1000 nM (sheet 'Samples'), CATDS: 1.74915256837203E-2",1.83 µM
CS(=O)(=O)CCNCc1ccc(-c2ccc3ncnc(Nc4ccc(OCc5cccc(F)c5)c(C(F)(F)F)c4)c3c2)o1 [GW576484X],potency estimated from few doses,CSNK1G1; CATDS: 5.4638885824274799E-2,1.62 µM
same,potency estimated from few doses,STRADA; CATDS: 5.2854601863181902E-2,1.74 µM
O=C1N=C(NCc2ccccc2)S/C1=C\c1ccc2ncccc2c1 [RO4442080-000],potency estimated from few doses,MYLK3; CATDS: 7.9842207059825906E-2,1.93 µM
same,potency estimated from few doses,PRKX;PRKY; CATDS: 0.10891085030607001,0.835 µM
Cc1ccc(O)cc1Nc1ccnc2ccc(C(C)(C)C)cc12 [GW856805X],potency estimated from few doses,CDC42,1.43 µM
COc1cccc(-n2cnc3c(N/N=C/c4ccncc4)ncnc32)c1 [GW813360X],potency estimated from few doses,MAP3K1,1.04 µM
CN(C)Cc1ccc(-c2ccc3c(Nc4ccc(Oc5ccccn5)cc4)ccnc3c2)o1 [GW567148X],potency estimated from few doses,"FER; compound concentrations: 100 nM and 1000 nM (sheet 'Samples'), CATDS: 2.46743192274099E-2",0.568 µM
same,potency estimated from few doses,"RPS6KA6; compound concentrations: 100 nM and 1000 nM (sheet 'Samples'), CATDS: 2.11191304038983E-2",0.847 µM
O=S(=O)(CCOCc1ccc(-c2ccc3ncnc(Nc4ccc(OCc5cccc(F)c5)c(Cl)c4)c3c2)o1)c1ccccc1 [GW615311X],potency estimated from few doses,ATM; CATDS: 0.104410485471121,0.179 µM
COc1cc2ncn(-c3cc(OCCCc4ccccc4)c(C(N)=O)s3)c2cc1OC [GSK205189A],potency estimated from few doses,FER; [1],0.0551 µM
same,potency estimated from few doses,PAK4; [1],1.35 µM
same,potency estimated from few doses,RPS6KA6; [1],0.907 µM
CC(=O)N1CCN(c2ccc(Nc3nccc(-c4sc(C(C)C)nc4-c4cccc(NS(=O)(=O)c5cccc(Cl)c5)c4)n3)cn2)CC1 [GSK1660437A],potency estimated from few doses,ERN1; CATDS: 3.4539361157079097E-2,2.42 µM
